Five molecules from PubChem BioAssay (EPA / NIEHS) can be followed below.

The source made the active and inactive calls. How the source made its calls: active means hit-call score of the fitted dose curve at least 0.9, where 1 is the maximum; inactive means score below 0.9.

Read-out in test [1]: Urokinase-type plasminogen activator receptor (uPAR), PLAUR (gene 5329)
Kind of test: BSK_CASM3C_uPAR: BioMAP Diversity Plus: CASM3C Assay for Urokinase-type plasminogen activator receptor (uPAR) Biomarker Activity (AID 2283054).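 Further: cell-surface uPAR protein level quantified by ELISA.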 The note with it: primary human coronary artery smooth muscle cells; actives raise or lower the signal.

Read-out in test [2]: Vascular cell adhesion molecule 1 (VCAM1), VCAM1 (gene 7412)
Nature of the test: BSK_CASM3C_VCAM1: BioMAP Diversity Plus: CASM3C Assay for Vascular cell adhesion molecule 1 (VCAM1) Biomarker Activity (AID 2283055).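 Further: VCAM-1 protein level quantified by ELISA on the cells.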 The note with it: primary human coronary artery smooth muscle cells; actives raise or lower the signal.

Read-out in test [3]: Collagen III, COL3A1 (gene 1281)
Nature of the test: BSK_hDFCGF_CollagenIII: BioMAP Diversity Plus: hDFCGF Assay for Collagen III Biomarker Activity (AID 2283056). The note with it: primary human foreskin fibroblasts; actives raise or lower the signal. The essentials:
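ELISA readout of Collagen III in human dermal (foreskin) fibroblasts, taken 24 h post-treatment. Gain or loss relative to DMSO vehicle fitted in both directions.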

Read-out in test [4]: Interleukin-8 (IL8), CXCL8 (gene 3576)
Kind of test: BSK_hDFCGF_IL8: BioMAP Diversity Plus: hDFCGF Assay for Interleukin-8 (IL8) Biomarker Activity (AID 2283058). The following applies: primary human foreskin fibroblasts; actives raise or lower the signal. In a few lines:
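IL-8 levels read by ELISA at 24 hours after dosing human skin fibroblast cultures. Parallel SRB staining assessed overt cytotoxicity, and gain or loss of signal was fitted against DMSO control.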

Test [5] is described as follows: BSK_hDFCGF_Proliferation: Cell Proliferation Assessment in the BioMAP Diversity Plus: hDFCGF Assay (AID 2283059).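 Further: curves fitted for both rise and fall of signal versus DMSO baseline.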 The following applies: primary human foreskin fibroblasts. In a few lines: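 This proliferation readout used SRB total-protein staining of human foreskin fibroblasts […], normalized to DMSO with bidirectional curve fitting.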
Read-out in test [6]: Macrophage colony-stimulating factor (MCSF), CSF1 (gene 1435)
Nature of the test: BSK_hDFCGF_MCSF: BioMAP Diversity Plus: hDFCGF Assay for Macrophage colony-stimulating factor (MCSF) Biomarker Activity (AID 2283060). The following applies: primary human foreskin fibroblasts; actives raise or lower the signal. The essentials: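 M-CSF levels read by ELISA at 24 h post-dosing in human skin fibroblasts. Parallel cultures stained with SRB assessed cytotoxicity at the same time point; response fitted in both directions against the DMSO baseline.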

Test [7] in a line: BSK_hDFCGF_SRB: Viability Assessment in the BioMAP Diversity Plus: hDFCGF Assay (AID 2283061).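 Further: cells exposed to compound for 24 h before the read.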 The following applies: primary human foreskin fibroblasts. The essentials:
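Viability was read as total protein: after 10% TCA fixation, wells were stained with 0.1% sulforhodamine B and read at 560 nm. Primary human foreskin fibroblasts were dosed for 24 h, with bidirectional fitting versus DMSO.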

Read-out in test [8]: TIMP metallopeptidase inhibitor 1 (TIMP1), TIMP1 (gene 7076)
Nature of the test: BSK_hDFCGF_TIMP1: BioMAP Diversity Plus: hDFCGF Assay for TIMP metallopeptidase inhibitor 1 (TIMP1) Biomarker Activity (AID 2283062). The following applies: primary human foreskin fibroblasts; actives raise or lower the signal. The essentials: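 TIMP-1 measured by ELISA 24 h after chemical dosing of primary human skin fibroblasts, with gain or loss fitted relative to DMSO. Parallel SRB staining (560 nm) monitored overt cytotoxicity.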

Read-out in test [9]: Monokine induced gamma interferon (MIG), CXCL9 (gene 4283)
Kind of test: BSK_hDFCGF_MIG: BioMAP Diversity Plus: hDFCGF Assay for Monokine induced gamma interferon (MIG) Biomarker Activity (AID 2283063). The note with it: primary human foreskin fibroblasts; actives raise or lower the signal. In a few lines:
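Human primary foreskin fibroblasts in the hDFCGF system, exposed to test chemical for 24 h; MIG measured by ELISA. Bidirectional curve fitting against DMSO negative control as activity baseline.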

Read-out in test [10]: Matrix Metallopeptidase 1 (MMP1), MMP1 (gene 4312)
Nature of the test: BSK_hDFCGF_MMP1: BioMAP Diversity Plus: hDFCGF Assay for Matrix Metallopeptidase 1 (MMP1) Biomarker Activity (AID 2283064). The note with it: primary human foreskin fibroblasts; actives raise or lower the signal. In a few lines:
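MMP1 levels quantified by ELISA 24 h after dosing human dermal fibroblast cultures, with parallel SRB total-protein staining for overt cytotoxicity. Data fitted in both directions against DMSO baseline.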

Read-out in test [11]: Vascular cell adhesion molecule 1 (VCAM1), VCAM1 (gene 7412)
Kind of test: BSK_hDFCGF_VCAM1: BioMAP Diversity Plus: hDFCGF Assay for Vascular cell adhesion molecule 1 (VCAM1) Biomarker Activity (AID 2283065).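 On AC50: VCAM-1 protein level quantified by ELISA after 24 h chemical exposure.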 The following applies: primary human foreskin fibroblasts; actives raise or lower the signal. In a few lines: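 ELISA readout of VCAM-1 on human dermal fibroblast primary cultures, 24 h after chemical exposure. Gain or loss of signal fitted in both directions against DMSO baseline.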

Read-out in test [12]: Plasminogen activator inhibitor-1 (PAI1), SERPINE1 (gene 5054)
Nature of the test: BSK_hDFCGF_PAI1: BioMAP Diversity Plus: hDFCGF Assay for Plasminogen activator inhibitor-1 (PAI1) Biomarker Activity (AID 2283066). The following applies: primary human foreskin fibroblasts; actives raise or lower the signal. In a few lines:
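Fibroblasts from human foreskin were treated with test chemical. After 24 h, PAI-1 was measured by ELISA. Activity was fitted in both directions relative to DMSO.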

Read-out in test [13]: Intercellular Adhesion Molecule 1 (ICAM1), ICAM1 (gene 3383)
Nature of the test: BSK_KF3CT_ICAM1: BioMAP Diversity Plus: KF3CT Assay for Intercellular Adhesion Molecule 1 (ICAM1) Biomarker Activity (AID 2283067). The note with it: primary human keratinocytes with fibroblasts; actives raise or lower the signal. The essentials:
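Cell-surface ICAM-1 was measured by ELISA 24 h after dosing primary human skin keratinocytes co-cultured with fibroblasts. Parallel SRB staining tracked overt cytotoxicity. Gain or loss of signal was fitted relative to DMSO.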

Read-out in test [14]: Interferon-gamma inducible Protein 10 (IP10), CXCL10 (gene 3627)
Nature of the test: BSK_KF3CT_IP10: BioMAP Diversity Plus: KF3CT Assay for Interferon-gamma inducible Protein 10 (IP10) Biomarker Activity (AID 2283068). The following applies: primary human keratinocytes with fibroblasts; actives raise or lower the signal. The essentials: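 Signal is secreted/surface IP-10 by ELISA in a human primary skin co-culture of keratinocytes and foreskin fibroblasts, taken 24 h post-dosing; DMSO served as negative control.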

A short description of test [15]: BSK_KF3CT_SRB: Viability Assessment in the BioMAP Diversity Plus: KF3CT Assay (AID 2283069).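 Further: total protein by sulforhodamine B staining as a cytotoxicity measure; read 24 h after compound addition.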 The note with it: primary human keratinocytes with fibroblasts. The essentials: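 Cytotoxicity was gauged by SRB staining (0.1% SRB, 10% TCA fixation, 560 nm) of parallel cultures at 24 h. The cells were primary human skin keratinocytes co-cultured with fibroblasts, and activity was fitted in both directions against DMSO.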

Read-out in test [16]: Interleukin-1 alpha (IL1a), IL1A (gene 3552)
Kind of test: BSK_KF3CT_IL1a: BioMAP Diversity Plus: KF3CT Assay for Interleukin-1 alpha (IL1a) Biomarker Activity (AID 2283070). The note with it: primary human keratinocytes with fibroblasts; actives raise or lower the signal. In a few lines: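 IL-1a was detected by ELISA 24 h after chemical treatment of a co-culture of human skin keratinocytes and foreskin fibroblasts. Gain or loss of signal was fitted against the DMSO baseline.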

Read-out in test [17]: TIMP metallopeptidase inhibitor 2 (TIMP2), TIMP2 (gene 7077)
Nature of the test: BSK_KF3CT_TIMP2: BioMAP Diversity Plus: KF3CT Assay for TIMP metallopeptidase inhibitor 2 (TIMP2) Biomarker Activity (AID 2283071). The following applies: primary human keratinocytes with fibroblasts; actives raise or lower the signal. The essentials: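 Chemicals were dosed onto human skin primary co-cultures of keratinocytes and foreskin fibroblasts, and TIMP-2 was measured by ELISA after 24 hours. Activity in either direction was fitted relative to DMSO.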

Read-out in test [18]: Transforming growth factor beta 1 (TGFb1), TGFB1 (gene 7040)
Nature of the test: BSK_KF3CT_TGFb1: BioMAP Diversity Plus: KF3CT Assay for Transforming growth factor beta 1 (TGFb1) Biomarker Activity (AID 2283072). The following applies: primary human keratinocytes with fibroblasts; actives raise or lower the signal. The essentials: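 KF3CT co-culture (keratinocytes + fibroblasts), 24 h exposure → TGF-b1 ELISA → bidirectional fit, DMSO = baseline. Parallel SRB total-protein staining (0.1% SRB, 10% TCA fixation, 560 nm) for cytotoxicity.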

Read-out in test [19]: Epidermal growth factor receptor (EGFR), EGFR (gene 1956)
Kind of test: BSK_hDFCGF_EGFR: BioMAP Diversity Plus: hDFCGF Assay for Epidermal growth factor receptor (EGFR) Biomarker Activity (AID 2283057). The following applies: primary human foreskin fibroblasts; actives raise or lower the signal. In a few lines:
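Dosing human primary skin fibroblasts, then measuring surface EGFR by ELISA at 24 h, gives the endpoint; gains and losses relative to DMSO were fitted in both directions.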

`CC(C)(OO)c1ccccc1`: the result in [1], in test [2], in test [13], in test [14], in test [15] and in test [16] was inactive. Further, the result in test [17] and in [18] was inactive. Further, the AC50 in test [3] is 20 µM (active); in test [4], 38.1 µM (active); in [5], 6.71 µM (active); in test [6], 28.9 µM (active); in test [7], 34.8 µM (active); in [8], 34.7 µM (active). Besides, the half-maximal activity concentration (AC50) was 34.4 µM (active) in test [9], 37.1 µM (active) in [10], 28.6 µM (active) in test [11] and 30.4 µM (active) in [12].

In the case of `O=C(OC1CCCCC1)c1ccccc1C(=O)OC1CCCCC1`, the outcome in test [1], in test [2], in [13], in test [14] and in test [15] was inactive. Further, the AC50 in test [3] is 5.33 µM (active); in [4], 34.9 µM (active); in [5], 10.2 µM (active); in [6] it was 11 µM (active); in test [7], 9.82 µM (active); in test [8], 14.3 µM (active). Moreover, the AC50 in test [9] was 16.4 µM (active); in test [10] it was 20.9 µM (active); in test [11], 6.34 µM (active); in test [12] it was 12.3 µM (active); in test [16] it was 15.3 µM (active); in [17], 20.9 µM (active). Besides, the half-maximal activity concentration (AC50) in test [18] was 2.62 µM (active).

With `CC(C)(c1ccccc1)c1ccc(O)c(C(C)(C)c2ccccc2)c1`, the AC50 in test [1] was 29.4 µM (active); in test [2], 29.3 µM (active); in [3] it was 2.94 µM (active); in test [19], 3.45 µM (active); in test [5], 2.82 µM (active); in [6] it was 3.63 µM (active). Moreover, the AC50 in [7] is 3.57 µM (active); in test [8], 4.07 µM (active); in [9] it was 4.86 µM (active); in test [10] it was 4.05 µM (active); in test [11], 2.79 µM (active); in [12], 3.74 µM (active). In addition, the concentration at half-maximal activity (AC50) was 3.68 µM (active) in [13]; 3.1 µM (active) in test [14]; 2.33 µM (active) in test [15]; 4.02 µM (active) in test [16]; 2.17 µM (active) in test [17]; 2.83 µM (active) in test [18].

Regarding `CCC(C)(C)c1ccc(O)c(C(C)(C)CC)c1`, the AC50 in [1] was 31.4 µM (active); in test [2], 12.2 µM (active); in test [3], 7.28 µM (active); in [5], 9.6 µM (active); in [6], 8.2 µM (active); in test [7] it was 11.3 µM (active). In addition, the half-maximal activity concentration (AC50) is 8.53 µM (active) in [8]; 8.09 µM (active) in [9]; 10.7 µM (active) in test [10]; 9.33 µM (active) in test [11]; 7.87 µM (active) in test [12]; 11.7 µM (active) in [13]. Moreover, the AC50 in test [14] is 9.69 µM (active); in test [15] it was 7.84 µM (active); in test [16] it was 9.89 µM (active); in test [17], 9.47 µM (active); in test [18], 8.12 µM (active).

Take `CCCCCCCCC(=O)NCc1ccc(O)c(OC)c1`: the AC50 in test [1] is 20 µM (active); in test [3], 25.6 µM (active); in [12], 0.155 µM (active). The outcome in test [2], in [19], in test [5], in test [6], in [7] and in test [8] was inactive. In addition, the outcome in test [9], in test [10], in test [11], in test [13], in [14] and in test [15] was inactive. For the same molecule, the outcome in test [16], in [17] and in test [18] was inactive.

The AC50 is the concentration at which the activity in the assay is half-maximal.
